This note sets out measurements from PubChem BioAssay (NCATS).

SMILES strings stand for the structures. Results filed as inconclusive are left out. Active and inactive are the calls of the source. Calls come from the whole dose curve; as a rule, active = well fitted cell-killing curve with a large enough effect; inconclusive = small, poorly fitted or top-dose-only effect; inactive = flat fitted curve, though single readings scatter.

A short description of the assay: Cellular viability qHTS for adrenocortical cancer (ACC) cell line NCI-H295R (AID 1963990).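 Note: 0% = DMSO only wells and -100% = full killing with cytotoxic reference compound; nearly all actives have a fitted effect of over 60% in size.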 Conditions: CellTiter-Glo ATP luminescence, 48 h; series mostly up to 46.1 µM; activity change, negative = viability loss: at the top concentration. In outline: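 Readout: CellTiter-Glo luminescence, 20 min RT. Exposure: 48 h, 37C/5% CO2. Cells: NCI-H295R, ITS-DMEM serum-free. Range: up to 46 uM. Analysis: 4PL fit, IC50 plus efficacy.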
Take `O=C(O)Cc1ccc(-c2ccccc2)cc1`: the “activity change, negative = viability loss” value is -11.9% (inactive).
The result for `O=c1[nH]cnc2nc[nH]c12` reads 10.9% (inactive).
The result for `CO/N=C(/C(=O)N[C@@H]1C(=O)N2C(C(=O)[O-])=C(C[n+]3ccn4ncccc43)CS[C@H]12)c1nsc(N)n1` reads -4.57% (inactive).
